LASV entry inh – qHTS for Inhibitors of binding or entry into cells for Lassa Virus | Lassa virus pseudotype entry inhibition, cell reporter | Potency, µM (highest dose often 37.9 µM), inactives show at the highest dose activity change, negative = inhibition, most hits filed as inhibitors | 300,000 compounds, 1.2% hits; calls by dose curve; tested in HEK293 cells; note: potency is the fitted concentration of half-maximal effect; % is set by controls: 0 for no effect and ±100 for the full control effect; nearly all actives have a fitted effect of over 50% in size
Marburg entry inh – qHTS for inhibitors of binding or entry into cells for Marburg Virus. 300,000 compounds, 1.8% hits. Potency, µM (highest dose often 37.8 µM), inactives show top-dose activity change, negative = inhibition, usual class: inhibitors. AID 540276, 2011. Marburg virus pseudotyped entry inhibition, cell reporter; calls by dose curve; tested in HEK293 cells; note: potency is the fitted concentration of half-maximal effect; % is set by controls: 0 for no effect and ±100 for the full control effect
HCV inh – qHTS Assay for Inhibitors of Hepatitis C Virus (HCV); Huh7.5.1 HCVcc-Cre infection, luciferase reporter, 44 h; 340,000 compounds, 3.4% hits; Potency, µM (top dose mostly 41.8 µM), for the others: at the top dose activity change, negative = inhibition, actives largely listed as inhibitors; active = well fitted inhibition curve with a large enough effect; inconclusive = small, poorly fitted or top-dose-only effect, or another doubt; inactive = no such curve, though single readings can be large or run the other way; note: potency is the fitted concentration of half-maximal effect; % is set by controls: 0 for no effect and ±100 for the full control effect
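Antiviral activity was scored by luciferase reporter output from cells infected with HCVcc-Cre (~0.5 moi) in presence of compound, 44 h infection period, cells seeded 1,000/well 4 h prior.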
FMDV antiviral – High Throughput Screening for Foot and Mouth Disease Virus Antivirals; 410,000 compounds, 1.2% hits; FMDV antiviral cell-based qHTS; AID 1159524, 2015; Potency, µM (series often up to 57.9 µM), for inactives: top-dose activity change, negative = inhibition, usual class: inhibitors; calls by dose curve; tested in HEK293T cells; note: read-out not given here; potency is the fitted concentration of half-maximal effect; % is set by controls: 0 for no effect and ±100 for the full control effect; nearly all actives have a fitted effect of over 45% in size
Cycloheximide cs – Cycloheximide Counterscreen for Small Molecule Inhibitors of Shiga Toxin; 300,000 compounds, 12% hits; AID 2314, 2010; max response, %; cell reporter, cycloheximide protein synthesis inhibition counterscreen; in the data active = max response mostly above about 13%, no sharp cut-off; inactive = mostly below about 14%; note: read at 38.3 µM for the half of the compounds with a filed dose; 0% is about no effect
Shiga inhibitor – A qHTS for Small Molecule Inhibitors of Shiga Toxin; Vero cells, Shiga toxin protein synthesis inhibition reporter; inhibition, % at 38.7 µM; 290,000 compounds, 9.2% hits; AID 2315, 2010; in the data active = inhibition mostly above about 28%, no sharp cut-off; inactive = mostly below about 43%; note: 0% is about no effect
* marks the source's active call; other numbers are inactive results; i = inactive; ? = inconclusive; . = not tested or not shown; [ ] = another dose, or the depositor's remark. Sampled rows, rich in hits. Any-hit rate of the full collection: about 13%.

SMILES	LASV entry inh	Marburg entry inh	HCV inh	FMDV antiviral	Cycloheximide cs	Shiga inhibitor
COc1nc(-c2ccccc2)ccc1-c1noc(-c2ccco2)n1	-1%	4%[46.1 µM]	?	90%	34*	71*
COc1ccc(Oc2nnc(C)c3ccccc23)cc1	?	?	?	60%	46*	42
O=C(Nc1nnc(CSCc2ccc(F)cc2)s1)c1cccc([N+](=O)[O-])c1	-24%	-17%	8%	40µM*	0	-12
Cc1ccc(C(=O)CN(C(=O)c2ccc(Cl)cc2)N2C(=O)CCC2=O)cc1	.	5%[46.1 µM]	0%	0%	1	1
O=C(NCCc1cccs1)c1ccc(CS(=O)Cc2cccc(Cl)c2)o1 (centres undefined)	.	.	.	23%	.	.
CCCCOC(=O)C1CCCC(C)N1 (centres undefined)	?	2%	9%	10%	-2	-9
Cc1[nH]nc2c1C(c1cn[nH]c1-c1ccc(F)cc1)C(C#N)=C(N)O2 (centres undefined)	-28%	0%[46.1 µM]	-7%	22µM*	-1	-19
Cc1cccc(OCC(=O)O/N=C(\N)c2ccc(Cl)cc2)c1	-5%	-8%	15%	15%	-3	-7
CC(=O)[C@@]1(O)CC[C@H]2[C@@H]3CCC4=CC(=O)CC[C@]4(C)[C@H]3[C@@H](O)C[C@@]21C	-4%	17%	7%[8.37 µM]	-27%	-2	-3
O=C(Cc1cccs1)NCc1cccc(F)c1	.	.	21%	17%	27	41*
CCC1CSC(Nc2ccc(C(=O)/C=C/c3ccc(Br)cc3)cc2)=N1 (centres undefined)	?	?	?	?	49*	57*
Cc1ccc(N2C(=O)CC3(CCCC3)CC2=O)cc1	-1%	18%[46.1 µM]	17%	23%	17*	10
COc1cc(OC)c2c(-c3cccc(-c4ccc(O)cc4)c3)cc(=O)oc2c1	.	.	?	?	-2	i
CC(=N)c1c(O)c2ccccc2oc1=O	.	.	2%	42%	26*	53*
CCOC(=O)c1c(C)[nH]c(N=Nc2ccccc2)c1C	?	-14%	?	32%	54*	82*
COc1ccc(CC(=O)OCC(=O)Nc2ccc(C(=O)Nc3ccc(OC)cc3)cc2)cc1	4%	3%	?	23%	-1	15
COc1ccc(C(=O)/C=C/NCc2ccc(C)cc2)cc1	?	-3%	-28%	13%	.	.
CC1=C(CO)C(=O)OC([C@@H](C)C2CC[C@H]3C4C[C@H]5O[C@]56[C@@H](O)C=CC(=O)[C@]6(C)C4CC[C@]23C)C1 (some centres undefined)	.	.	?	7.1µM*	-9	-9
CCOC(=O)CC(C#N)c1c[nH]c2ccccc12 (centres undefined)	4%	20%	-5%	4%	-1	-17
CCNC(=O)COc1ccc(OCc2ccccc2)cc1	-3%[46.1 µM]	?	3%	12%	32*	102*
O=[N+]([O-])c1ccc(Cl)cc1Sc1ccccn1	0%	5%	-15%	-13%	7	-8
Cc1cccn2c(=O)c3cc(C(=O)NCCc4ccccc4)c(=N)n(Cc4ccco4)c3nc12	?	?	?	-5%	-4	-14
CCOc1ccc(NS(=O)(=O)c2ccc(C(=O)N3CCCCC3)cc2)cc1	?	-6%[46.1 µM]	?	-28%	-2	8
CC1(c2ccccc2)NC(=O)N(CC(=O)Nc2nc(-c3ccccn3)cs2)C1=O (centres undefined)	-14%	-3%	?	5%	.	.
COc1ccccc1NS(=O)(=O)c1ccc(C(=O)NCC(c2ccc(F)cc2)N2CCOCC2)cc1 (centres undefined)	.	.	5%	-18%	.	.
SMILES	LASV entry inh	Marburg entry inh	HCV inh	FMDV antiviral	Cycloheximide cs	Shiga inhibitor
Cc1nn(C2CCS(=O)(=O)C2)c(Cl)c1/C=C/C(=O)OCC(N)=O (centres undefined)	.	3%	2%	-11%	9	-18
CC(/C=N/NC(=O)c1cccc(F)c1)=C\c1ccccc1	.	.	?	5%	51*	104*
Cc1cc(NC(=O)c2ccc(F)cc2F)n(-c2nc3ccccc3[nH]2)n1	1%	?	?	30%	11	1
COc1ccc(-n2cc(-c3ccccc3)nc2SCC(=O)Nc2ccccc2C)cc1	-22%[46.1 µM]	.	.	0%	.	.
Cc1oc(-c2cccc(Cl)c2)nc1CN1CCCC(C(=O)NC(C)c2ccc3c(c2)OCCO3)C1 (centres undefined)	.	.	?	20µM*	-5	-27
C=CCC[C@@H](Cc1ccc(F)cc1)C(=O)OC[C@@H]1CCCN1C(=O)[C@H](CC=C)CC(=O)N[C@H](CO)Cc1ccccc1	.	.	10µM*	?	.	.

Assay outcomes as filed in PubChem BioAssay.
